Test results published in PubChem BioAssay (Tox21).
Results filed as inconclusive are left out. The source made the active and inactive calls. Unless noted, the call rests on the fitted dose curve; in most records, active means well fitted curve in the direction sought with a large enough effect in the repeat runs; inconclusive means weak or mixed curves; inactive means no such curve, though single readings can be large; an effect the other way counts as inactive or inconclusive.

Columns and labels:
[1] = qHTS assay to identify small molecule agonists of the vitamin D receptor (VDR) signaling pathway - cell viability counter screen (AID 743224); further: series mostly up to about 63 µM; nearly all actives have a fitted effect of over 50% in size
How it was run: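 Cells: VDR-bla, 2,000/well, settled 4 h. Treatment: compounds in DMSO, 16 h, 37C/5% CO2. Readout: CellTiter-Glo luminescence after 30 min RT.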

[2] = qHTS assay to identify small molecule antagonists of the vitamin D receptor (VDR) signaling pathway - cell viability counter screen (AID 743225); further: nearly all actives have a fitted effect of over 50% in size
How it was run: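 VDR-bla HEK 293T cells, 4 h pre-incubation at 37C, then compound plus 1-alpha,25-dihydroxyvitamin D3 (3 nM final) for 16 h. After the beta-lactamase FRET read, CellTiter-Glo was added to the same wells; luminescence after 30 min at room temperature.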

[3] = qHTS assay to identify small molecule agonists of the NFkB signaling pathway (AID 1159509; active means well fitted curve in the direction sought with a large enough effect in the signal ratio in the repeat runs, not every such curve was filed as active; the % refers to the signal ratio; further: series mostly up to about 61 µM)
How it was run: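 Beta-lactamase reporter assay run in quantitative high-throughput format on an NF-kB-responsive ME-180 line, with 5 hr compound treatment and a FRET-based blue/green fluorescence readout.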

[4] = qHTS assay to identify small molecule agonists of the NFkB signaling pathway - cell viability counter screen (AID 1159515; calls by dose curve; further: series mostly up to about 61 µM; nearly all actives have a fitted effect of over 55% in size)
How it was run: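 Cells are seeded (2,000 NFkB-bla ME-180 per well), rested overnight, and dosed with DMSO-dissolved compounds for 5 hr at 37 C. Viability is then read by CellTiter-Glo luminescence after 30 min at room temperature.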

[5] = qHTS assay to identify small molecule agonists of the endoplasmic reticulum stress response signaling pathway (AID 1159516; active means well fitted activation curve with a large enough effect in the signal ratio in the repeat runs, not every such curve was filed as active; the % refers to the signal ratio)
How it was run: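 Cells are seeded at 1,500 per well and incubated overnight. Compounds in DMSO are added for 5 hr at 37 C, then beta-lactamase FRET substrate for 2 hr at room temperature, and fluorescence at 460 and 530 nm is measured.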

[6] = qHTS assay to identify small molecule agonists of the endoplasmic reticulum stress response signaling pathway - cell viability counter screen (AID 1159517; calls by dose curve;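 further: HeLa cells carrying an ER stress response element beta-lactamase reporter; series mostly up to about 61 µM; nearly all actives have a fitted effect of over 50% in size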)
How it was run: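 Cytotoxicity of test compounds toward ESRE-bla HeLa cells was assessed after 5 hr exposure. The luminescent CellTiter-Glo signal was measured 30 min after reagent addition.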

[7] = qHTS assay to identify small molecule antagonists of the retinoid-related orphan receptor gamma (ROR-gamma) signaling pathway - cell viability counter screen (AID 1159520); further: nearly all actives have a fitted effect of over 50% in size
How it was run: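 Tet-on ROR gamma CHO cells (1,000/well) were plated 4 hr, given compounds in DMSO for 2 hr at 37 C, then induced with 1 uM final doxycycline for 16 hr. Viability was read as ATP by CellTiter-Glo luminescence after 30 min.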

[8] = target: Nuclear receptor ROR-gamma (Homo sapiens) (UniProt P51449); assay: qHTS assay to identify small molecule antagonists of the retinoid-related orphan receptor gamma (ROR-gamma) signaling pathway (AID 1159521)
How it was run: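 Tet-on RORγ CHO cells carrying a ROR response element–luciferase reporter were pretreated with compounds for 2 h, then induced with 1 uM (final) doxycycline hyclate for 16 h at 37 C. Antagonism was read as decreased ONE-Glo luminescence.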

[9] = qHTS assay to identify small molecule agonists of the AP-1 signaling pathway - cell viability counter screen (AID 1159525; calls by dose curve; further: nearly all actives have a fitted effect of over 55% in size)
How it was run: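 Each titration point was normalised to DMSO and tetra n-octyl ammonium bromide controls. The read was Cell Titer Glo luminescence after 30 min at RT, following 5 h compound exposure of ME-180 AP-1-bla cells at 37 °C.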

[10] = qHTS assay to identify small molecule agonists of the AP-1 signaling pathway (AID 1159526; calls by dose curve)

Measured: Potency

CC(=O)NC(Cc1ccccc1)C(=O)O (stereo not given)
inactive: all assays above

Fc1ccccc1-c1ccccc1
inactive: all assays above

Cc1c(C)n(CCN(C)C)c2ccc(C(=O)OCCN(C)C)cc12
inactive: all assays above

CO
inactive: all assays above

C=CCn1c(=O)n([C@@H]2O[C@H](CO)[C@@H](O)[C@H]2O)c2nc(N)[nH]c(=O)c21
inactive: all assays above

Cc1c(F)cc2c(=O)c(C(=O)O)cn3c2c1CCC3C (stereo not given)
inactive: all assays above

COC[C@H](c1ccc(C(F)(F)F)cc1)N1CCN(C2(C)CCN(C(=O)c3c(C)ncnc3C)CC2)C[C@H]1C
inactive: all assays above

CC(C)N1C(=O)c2ccccc2C1=O
inactive: all assays above

Cc1cc(C)c(NC(=O)CN(CC(=O)O)CC(=O)O)c(C)c1Br
inactive: all assays above

CCN1CCN(c2cc3c(cc2F)c(=O)c(C(=O)O)cn3C2CC2)CC1
inactive: all assays above

COCc1ccc(COC)cc1
inactive: all assays above

CCn1c(=O)c2c(nc(/C=C/c3ccc(OC)c(OC)c3)n2C)n(CC)c1=O
inactive: all assays above

O=C(O)CCNC(=O)c1ccc(N=Nc2ccc(O)c(C(=O)O)c2)cc1
inactive: all assays above

Cc1nccn1CC1CCc2c(c3ccccc3n2C)C1=O (stereo not given)
inactive: all assays above

C=C(C)C(=O)OCCC(C)OC(=O)C(=C)C (stereo not given)
inactive: all assays above

CC(=O)c1ccc(C)cc1
inactive: all assays above

CCCCOCC(C)OCC(C)O (stereo not given)
inactive: all assays above

CN(C)C(=O)Nc1ccccc1
inactive: all assays above

CCOC(=O)[C@H](CCc1ccccc1)N[C@@H](C)C(=O)N1CCC[C@H]1C(=O)O
inactive: all assays above

O=C(O)c1ccccc1-c1ccc(C(F)(F)F)cc1
inactive: all assays above

CCCC(C)C(=O)O (stereo not given)
inactive: all assays above

CCCC=O
inactive: all assays above

Nc1nc(F)nc2c1ncn2[C@@H]1O[C@H](CO)[C@@H](O)[C@@H]1O
inactive: all assays above
